# Compound activity deposited in PubChem BioAssay by National Center for Advancing Translational Sciences (NCATS).
# IL1B secr inh: inflammasome signaling inhibition, IL-1 beta readout; THP-1 LPS/ATP IL-1B secretion, AlphaLISA, 16 h; stronger effect = lower value; activity change, % at 57.5 µM; 4.7% of 360,000 active; AID 743279; in the data active = activity change below about -50%; inconclusive = mostly about -30% to -49%; note: % is set by controls: 0 for no effect and ±100 for the full control effect
#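 Secreted IL-1B measured by AlphaLISA bead assay after 16 h compound exposure of THP-1 cells; compounds (final up to 57.5 uM) added 1 h before LPS (250 ng/mL) and ATP (1.25 mM) stimulation; lower signal means less secretion.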
# DT40 TDP1 no CPT: qHTS for Inhibitors of human tyrosyl-DNA phosphodiesterase 1 (TDP1): qHTS in cells in absence of CPT; DT40 Tdp1-/- hTDP1 cells, no CPT, ATP luminescence, 48 h; Potency, µM (highest dose often 46.2 µM), for inactives: top-dose activity change, negative = growth inhibition, usual class: inhibitors; 15% of 420,000 active; AID 686978, 2013; note: potency is the fitted concentration of half-maximal effect; % is set by controls: 0 for no effect and ±100 for the full control effect; nearly all actives have a fitted effect of over 55% in size
#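 A cellular qHTS used chicken DT40 cells lacking endogenous Tdp1 but carrying stably transfected human TDP1. Compounds were applied without camptothecin, and cell growth kinetics were judged by ATP-dependent luminescence after ≥48 hr.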
# BCR signal inh: blocks chronic active B-cell receptor signaling; 0.05% of 340,000 active; AID 493014; Potency, µM (highest dose often 46.1 µM), for the others: top-dose activity change, negative = inhibition, actives largely listed as inhibitors; ABC-DLBCL IkBa-CBG/CBR reporter, luminescence ratio, 4 h; active = well fitted inhibition curve with a large enough effect in the signal ratio, with a control signal flat, not every such curve was filed as active; inconclusive = small, poorly fitted or top-dose-only effect, or effect the other way, or a change in a side signal; the % refers to the signal ratio;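 note: potency is the fitted concentration of half-maximal effect; plate controls were basal doxycycline-induced cells for no effect and cells given 10 µM MG132 for full effect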
#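 Doxycycline induced both beetle luciferases in TMD8 lymphoma cells; IKK-driven degradation limits the IkappaBalpha-fused green signal, while red luminescence normalises for cell number and nonspecific effects. Compounds tested up to 46 uM, 4 hrs.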
# TDP1 cell CPT: growth inhibition of DT40 Tdp1-/-;hTDP1 cells with camptothecin (screen for TDP1 inhibitors) | chicken DT40 Tdp1-/-;hTDP1 cells + 20 nM CPT, ATP luminescence, 48 h | Potency, µM (series often up to 46.2 µM), for the others: at the highest dose activity change, negative = growth inhibition, most hits filed as inhibitors | 12% of 420,000 active | AID 686979; note: potency is the fitted concentration of half-maximal effect; % is set by controls: 0 for no effect and ±100 for the full control effect; nearly all actives have a fitted effect of over 55% in size
#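 Chicken DT40 Tdp1-/- cells complemented with human TDP1, 400 cells/well, exposed to compounds plus 20 nM camptothecin for at least 48 h at 37 C; viability read as ATP content by CellTiter-Glo luminescence.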
# MCF10A rereplic: DNA re-replication induction in MCF 10a cells; MCF 10A DNA re-replication, Hoechst nuclear intensity, 48 h; Potency, µM (top dose mostly 46.1 µM), without a hit: top-dose activity, positive = re-replication, hits mostly activators; 2.9% of 350,000 active; note: potency is the fitted concentration of half-maximal effect; % of control where 0% means no effect; nearly all actives have a fitted effect of over 50% in size
# SW480 rerep: DNA re-replication induction in SW480 cells; SW480 DNA re-replication, Hoechst DNA content imaging, 48 h; AID 624297; 1.8% of 340,000 active; Potency, µM (doses to about 46.1 µM), without a hit: at the highest dose re-replication activation, hits mostly activators; note: potency is the fitted concentration of half-maximal effect; % of control where 0% means no effect; nearly all actives have a fitted effect of over 55% in size
#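 First, 250 cells per well were seeded. Next, compound or vehicle (23 nL) was pinned in, plates sat 48 hr at 37 C. Finally Hoechst was added for 40 min before fluorescence scanning.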
# Active calls of the source: *; u = inconclusive; x = no result shown; [ ] = another dose, or the depositor's remark. Rows were chosen to be rich in hits. Some 19% of all compounds tested hit in one or more screens of this group. Unless noted, calls come from the whole dose curve; as a rule, active = well fitted curve in the direction sought with a large enough effect; inconclusive = small, poorly fitted or top-dose-only effect, or another doubt; inactive = no such curve, though single readings can be large; an effect the other way counts as inactive or inconclusive.
SMILES,IL1B secr inh,DT40 TDP1 no CPT,BCR signal inh,TDP1 cell CPT,MCF10A rereplic,SW480 rerep
O=C(N/N=C/c1sc(N2CCOCC2)nc1-c1ccccc1)c1cccc(S(=O)(=O)N2CCOCC2)c1,193,4.6µM*,u,4.6µM*,u,21µM*
O=C(CSc1nc(Nc2ccccc2)nc(N2CCOCC2)n1)N1CCc2ccccc21,2,18µM*,-1%,u,u,u
COc1ccc(OC)c(NC(=O)C2(C)CCN2Cc2cccc(OC)c2OC)c1 (centres undefined),-16,15µM*,x,u,x,x
CCN(CC)c1ccc(C(=O)OCc2cc(=O)oc3cc(O)ccc23)cc1,54,16µM*,11%,u,2%,0%[9.22 µM]
C/C(=C\c1ccc(F)cc1)C(=O)c1c(C)cc(C)[nH]c1=O,-20,u,-2%,-9%,-3%,-7%
COc1ccc([C@H]2CC(=O)C=C(c3ccc(-c4ccccc4)c(F)c3)C2)cc1OC,11,u,u,u,-1%,-7%
Cc1cc(Cl)c2ccccc2n1,27,-10%,0%,23%,9%,-3%
CCCC(=O)N(c1ccc2oc(=O)sc2c1)S(=O)(=O)c1cccs1,3,u,u,u,u,-3%
CCCCNC(=O)C1CCN(C(=O)N2CC(C)Oc3ccc(Cl)cc32)CC1 (centres undefined),x,21µM*,x,u,x,x
CC[C@@]1(c2ccccc2C)C(=O)N(C(=O)OC)N1C(=O)OC,-58*,u,10%,13µM*,-17%,-5%
CCOc1ccccc1NC(=O)Cn1nnc(C(=O)NCc2ccco2)c1N,22,0.023µM*,u,0.0092µM*,0.13µM*,u
CCOC(=O)N1CCN(c2nnc(-c3ccccc3)c3ccccc23)CC1,u,u,-1%,-8%,12%,-1%
Cc1cccc(C)c1NC(=O)C(C)c1ccc(-c2ccccc2)c(F)c1 (centres undefined),-4,16µM*,x,23µM*,u,-3%[9.22 µM]
CC1(C(=O)NS(=O)(=O)c2ccc(Cl)cc2)CCN1C(=O)C/C=C/c1ccccc1 (centres undefined),32,-11%,x,-3%,x,x
Cc1cccc2sc(NNC(=O)C3COc4ccccc4O3)nc12 (centres undefined),-27,u,-4%,u,2%,-11%
CN1CCN(c2nnc(-c3ccc(F)cc3)c3ccccc23)CC1,-30,1%,7%,-1%,6%,-8%
O=[N+]([O-])c1ccc(-c2c(-c3ccccc3)ncc3ccc(F)cc23)cc1,13,u,15%,u,u,-49%[9.22 µM]
COC(=O)C1=CN(Cc2ccc(OC)cc2)C=C(C(=O)OC)C1c1ccsc1,-28,u,u,21µM*,u,23µM*
O=C(NCc1ccc(F)cc1)c1cc(C2CCCN(S(=O)(=O)c3ccccc3)C2)on1 (centres undefined),-7,16µM*,x,u,x,x
O=C(NCc1ccc(Cl)cc1)C1CCN(S(=O)(=O)c2cccnc2)CC1,28,18%,3%,-11%,-2%,3%
Cc1ccccc1OCC(=O)Nc1ccc(C(=O)Nc2ccccc2C(=O)O)cc1,49,3%,0%,-20%,0%,-4%
COC(=O)[C@@]12C[C@@H](CC(=O)NCc3cccs3)C(=O)N(Cc3ccccc3)C1=CCC(C)(C)C2,0,u,x,u,x,x
CCCNC(=O)c1cc(C2CCCCN2S(=O)(=O)Cc2cccc(C(F)(F)F)c2)on1 (centres undefined),-9,-59%,x,-29%,x,x
OCCNCC(O)CN1c2ccccc2Sc2ccccc21 (centres undefined),u,u,u,u,-1%,4%[9.22 µM]
c1ccc2c(NCCc3c[nH]c4ccccc34)c3ccccc3nc2c1,-57*,2.9µM*,0%,2.6µM*,0%,3%
SMILES,IL1B secr inh,DT40 TDP1 no CPT,BCR signal inh,TDP1 cell CPT,MCF10A rereplic,SW480 rerep
COc1ccc2c(c1)C(=O)N(c1ccccc1OC)C(=O)C2(C)C,-6,-18%,u,u,-3%,0%
Cc1ccc(C)c(Nc2nn3c(=O)c4ccc(C(=O)NCc5cccs5)cc4nc3s2)c1,x,15µM*,-15%,u,x,x
O=C(NNC(=O)c1ccc(O)cc1O)c1ccc(Cl)cc1,-2,u,u,u,4%,u
CN1C(=O)/C(=N\OC(=O)c2cccc3ccccc23)c2ccccc21,-100*,13µM*,23%,12µM*,-1%,-1%
CC1(C(=O)NS(=O)(=O)c2cccc(C#N)c2)CCN1C(=O)CC1CCCCC1 (centres undefined),3,7%,x,1%,x,x
Cc1ccc(C2C(=O)N(C3CCCCCC3)CC(=O)N2C(C)C)cc1 (centres undefined),x,26µM*,0%,u,x,x
COc1cc(NC(=O)c2ccco2)c(C(=O)OCC(=O)c2c[nH]c3ccccc23)cc1OC,26,8.2µM*,0%,15µM*,23µM*,u
CCOC(=O)C1(Cc2ccccc2)CCN(Cc2nccn2CC)CC1,0,u,4%,u,u,u
Cn1cc(C(=O)N/N=C/c2cccc([N+](=O)[O-])c2)c2ccccc21,x,u,8%,-5%,0%,u
Cc1nc(SCC(=O)NC(C)c2ccccc2)c2oc3ccccc3c2n1 (centres undefined),0,21µM*,14%,16µM*,u,1%
Cc1nc2ccc(NC(=O)c3cccs3)cc2c(=O)n1Cc1ccc(Cl)cc1,-92*,u,u,18µM*,17%,1%
Cc1cc(N(C)C(=O)c2ccc3c(c2)S(=O)(=O)c2cc(Cl)ccc2C3=O)c(C(F)(F)F)o1,9,-24%,1%,-12%,5%,-52%
C[C@H](NC(=O)c1[nH]cnc1C(=O)Nc1ccc(Cl)cc1)c1ccccc1,-24,u,u,u,16µM*,-31%[9.22 µM]
CC(C)(C)OC(=O)N1CCC[C@H]1C(=O)Nc1ccc(C#N)cc1,-7,u,0%,-8%,1%,9%
CC(=O)c1c(C)n(-c2ccc(Cl)cc2)c2ccc(O)cc12,2,-20%,4%,u,u,1%
